Only a selection was taken, and hits are over-represented in it overall.
AID inh: activation induced cytidine deaminase inhibition | Potency, µM (doses to about 115 µM), usual class: inhibitors | Q9GZX7 | AID deamination FRET fluorescence, UDG-coupled, 4 h | 91,000 compounds, 0.32% hits; further: nearly all actives have a fitted effect of over 25% in size
UDG counter: UDG inhibition counter-screen; FRET deamination/UDG coupled assay, UDG read, 4 h; Potency, µM (titrated, usually from 115 µM), actives largely listed as inhibitors; 91,000 compounds, 0.14% hits; AID 1347430; further: nearly all actives have a fitted effect of over 65% in size
DRV1 agonist: agonists of human resolvin D1 receptor DRV1 (GPR32) | 48,000 compounds, 2.5% hits | activation, % at 76.9 µM | CHO-K1 GPR32 beta-arrestin PathHunter luminescence, 90 min; zero percent set by DMSO-only wells | AID 1346428;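 active means activation of at least 60% and not above a set upper limit, about 1 call in 100 departs from these limits; inconclusive means activation of 40% to 60%, or above that upper limit; inactive means activation under 40%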
Target sequence (O75388 whole entry, looked up): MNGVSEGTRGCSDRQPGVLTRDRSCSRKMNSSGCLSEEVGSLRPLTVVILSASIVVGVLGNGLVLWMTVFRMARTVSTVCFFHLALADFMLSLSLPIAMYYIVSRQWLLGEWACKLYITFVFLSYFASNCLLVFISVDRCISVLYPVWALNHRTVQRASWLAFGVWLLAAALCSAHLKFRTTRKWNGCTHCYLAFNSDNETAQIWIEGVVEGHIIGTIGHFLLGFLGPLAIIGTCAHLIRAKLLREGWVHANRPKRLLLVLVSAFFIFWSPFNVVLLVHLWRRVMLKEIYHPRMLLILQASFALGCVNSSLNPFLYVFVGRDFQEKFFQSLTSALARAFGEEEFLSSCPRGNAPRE
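PathHunter enzyme-fragment complementation, CHO-K1 GPR32 stable line; 2,500 cells/well, overnight attach; cpd 90 min 37 °C 5% CO2; detection reagent 1 h RT; chemiluminescence. DMSO = EC0.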
A number is an active result. Unless noted, the call rests on the fitted dose curve; in most records, active means well fitted curve in the direction sought with a large enough effect; inconclusive means small, poorly fitted or top-dose-only effect, or another doubt; inactive means no such curve, though single readings can be large; an effect the other way counts as inactive or inconclusive.

What do the screens show for `O=c1cc(-c2ccccc2F)oc2ccc(F)cc12`?
AID inh: inactive; UDG counter: inactive

Results for CCc1ccc(CNCc2c(C(=O)O)c(C)n(Cc3c(F)cccc3Cl)c2C)cc1 ?
AID inh: inconclusive; UDG counter: inactive; DRV1 agonist: 95

What do the screens show for `Cc1nc2nc(NC(=O)c3ccc(C(C)(C)C)cc3)[nH]n2c(=O)c1Cc1ccccc1`?
AID inh: inconclusive; UDG counter: inactive; DRV1 agonist: inactive

Results for CCCn1c(N2CCN(Cc3ccc(Cl)c(Cl)c3)CC2)nc2c1c(=O)[nH]c(=O)n2C ?
AID inh: inactive; UDG counter: inactive

Results for CCCOc1ccc(-c2nn(-c3ccccc3)cc2C2NC(=O)NC(C)=C2C(=O)OCC)cc1 (configuration not stated) ?
AID inh: inconclusive; UDG counter: 89.1µM

How did COc1ccc(OC)c(/C=C2\Oc3cc(OC(=O)C(C)(C)C)ccc3C2=O)c1 do in these assays?
AID inh: inactive; UDG counter: inactive

How did CCc1ccccc1N(C)C(=O)c1nn(C)c2c1CSc1ccccc1-2 do in these assays?
AID inh: inconclusive; UDG counter: inactive; DRV1 agonist: inactive

Results for O=c1cc(CN2CCN(c3cccc(Cl)c3)CC2)c2cc(Cl)ccc2o1 ?
AID inh: inactive; UDG counter: inactive

Results for Cc1ccc(CNC(=O)c2ccc3nc(N4CCCCC4)sc3c2)cc1 ?
AID inh: inactive; UDG counter: inactive; DRV1 agonist: inactive

What do the screens show for `COc1ccc(CNC(=O)c2cnn3c(C)c(Cc4c(F)cccc4Cl)c(C)nc23)cc1`?
AID inh: 35.5µM; UDG counter: inactive; DRV1 agonist: inactive

What do the screens show for `COc1ccc(-c2nc(CS(=O)(=O)CC(=O)NCCc3cc(OC)ccc3OC)c(C)o2)cc1`?
AID inh: inactive; UDG counter: inactive

How did O=C(NC1(c2ccccc2)CCC1)c1cccc(Cl)c1Cl do in these assays?
AID inh: inactive; UDG counter: inactive

What do the screens show for `COc1ccc(NC(=O)C2CCCN(S(=O)(=O)c3ccc4c(c3)CCCC(=O)N4)C2)cc1OC` (configuration not stated)?
AID inh: inactive; UDG counter: inactive; DRV1 agonist: 63

How did COc1cccc2c1OC1(CCN(C(C)=O)CC1)N1N=C(c3ccc(OC(F)F)cc3)CC21 (configuration not stated) do in these assays?
AID inh: inactive; UDG counter: inactive

Results for C=CCOc1ccc(C(=O)Nc2cccc(OC)c2)cc1 ?
AID inh: inactive; UDG counter: inactive

What do the screens show for `COc1cc(NC(=O)CC(c2ccc(C)cc2)N2Cc3ccccc3C2=O)cc(OC)c1` (configuration not stated)?
AID inh: 44.7µM; UDG counter: inactive; DRV1 agonist: inactive

How did CCOC(=O)c1ccc(Oc2c(C)oc3cc(OCC)ccc3c2=O)cc1 do in these assays?
AID inh: inactive; UDG counter: inactive

What do the screens show for `COc1ccc(NC(=O)CN(Cc2ccccc2)S(=O)(=O)c2ccc(C)cc2)cc1Cl`?
AID inh: inactive; UDG counter: 89µM; DRV1 agonist: inactive

Results for O=S(=O)(Nc1nc2ccccc2nc1Nc1cccc(F)c1)c1cccs1 ?
AID inh: inactive; UDG counter: inactive

What do the screens show for `COc1ccc2c(c1)Cc1sc(NC(=O)c3ccc(Cl)cc3)nc1-2`?
AID inh: 31.6µM; UDG counter: inactive; DRV1 agonist: inactive

Results for CCOc1ccccc1N1CC(c2nc3ccccc3n2CCCCOc2ccccc2)CC1=O (configuration not stated) ?
AID inh: inactive; UDG counter: inactive; DRV1 agonist: inactive

How did CC(C)(C)OC(=O)Nc1ccc(CC(=O)N2CCCC2c2ccsc2)cc1 (configuration not stated) do in these assays?
AID inh: inactive; UDG counter: inactive

Results for COc1ccc2cc3cc(C(=O)Nc4ccccc4C)oc3nc2c1 ?
AID inh: inactive; UDG counter: inactive; DRV1 agonist: 98

Results for Cc1cc2c(cc1C)-c1ccccc1C2=O ?
AID inh: inactive; UDG counter: inactive

Results for COc1ccc(OC)c(CCNC(=O)CS(=O)(=O)Cc2nc(-c3cccc(Cl)c3)oc2C)c1 ?
AID inh: inactive; UDG counter: inactive; DRV1 agonist: 88.0

How did OCCN1CCN(CCCN2c3ccccc3Sc3ccc(Cl)cc32)CC1 do in these assays?
AID inh: inactive; UDG counter: inactive; DRV1 agonist: inactive

Results for O=C(Nc1ccc(I)cc1)C1CC2CCC1C2 (configuration not stated) ?
AID inh: inactive; UDG counter: inactive

How did Cn1nc(-c2ccc(C(=O)Nc3ccc(F)cc3)cc2)c2ccccc2c1=O do in these assays?
AID inh: inconclusive; UDG counter: inactive; DRV1 agonist: 105

What do the screens show for `Cc1cc(I)ccc1NC(=O)C1CC2CCC1C2` (configuration not stated)?
AID inh: inactive; UDG counter: inactive

Screens from PubChem.
